Rows were chosen to be rich in hits. Some 32% of all compounds tested hit in one or more screens of this group.
CYP2C9 activ – CYP2C9 (human) activation; recombinant CYP2C9, luciferin-H conversion, luminescence; hits give high values; factor 1 = untreated enzyme, 0 = blocked; activation factor at 5 µM; hit rate 1.4% among 96,000; AID 1024;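 active = activation factor of 2 or more for CYP2C9 at a 5 µM dose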
Target sequence (P11712 whole entry, looked up): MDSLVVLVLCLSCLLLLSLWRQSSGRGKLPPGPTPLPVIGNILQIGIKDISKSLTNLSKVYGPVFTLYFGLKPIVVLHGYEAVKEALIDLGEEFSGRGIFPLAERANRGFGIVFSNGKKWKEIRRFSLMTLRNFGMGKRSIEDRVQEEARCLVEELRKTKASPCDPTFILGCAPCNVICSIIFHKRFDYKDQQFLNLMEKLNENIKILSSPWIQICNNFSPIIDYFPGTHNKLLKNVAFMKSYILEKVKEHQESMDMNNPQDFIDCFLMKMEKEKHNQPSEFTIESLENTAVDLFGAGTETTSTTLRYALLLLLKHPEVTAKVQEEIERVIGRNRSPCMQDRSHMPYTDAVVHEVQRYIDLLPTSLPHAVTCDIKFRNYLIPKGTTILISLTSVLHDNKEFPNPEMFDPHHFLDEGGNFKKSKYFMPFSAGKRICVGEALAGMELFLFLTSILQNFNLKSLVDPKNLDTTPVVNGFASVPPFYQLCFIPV
CYP2C19 act – increases human CYP2C19 enzyme activity; recombinant CYP2C19, luciferin-H EGE luminescence; hits give high values; 0 = fully inhibited enzyme, 1 = untreated enzyme; activation factor at 5 µM; 96,000 tested, under 10 active; AID 1025;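 active = activation factor of at least 2 at 5 µM in the primary screen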
CYP2C19 inh – inhibitors of human CYP2C19. hit rate 21% among 96,000. AID 778. inhibition, % at 5 µM. P33261. CYP2C19 Supersomes, luciferin-H EGE luminescence, 30 min;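 active = CYP2C19 inhibition above a set limit at 5 µM in the primary screen, cut at about 50% in these data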
CYP2C9 inhib – blocks human cytochrome P450 2C9; hit rate 20% among 96,000; inhibition, % at 5 µM; CYP2C9 Supersomes, luciferin-H conversion, luminescence; P11712;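 active = blocking of liver enzyme CYP2C9 beyond about 50% at 5 µM, limit read from the data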
PostGolgi ctrl – inhibits growth of the yeast control strain; efflux-deficient yeast background strain, growth absorbance A615, 16 h; inhibition, % at 10 µM; hit rate 5% among 98,000
PostGolgi yeast – growth inhibition of a yeast mutant, post-Golgi transport screen; post-Golgi transport phenotypic cell assay; inhibition, % at 10 µM; hit rate 0.9% among 98,000; AID 739;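 note: yeast cells grown in 1536-well plates; yeast grown about 18 h at 30C before absorbance read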
A number is an active result. Cut-off read from the data, not from the text of the source, unless noted: active = inhibition above about 30%; inactive = the rest.

What do the screens show for `Cc1ccc(S(=O)(=O)NNC(=O)c2sccc2-n2cccc2)cc1`?
CYP2C9 activ: inactive; CYP2C19 act: inactive; CYP2C19 inh: inactive; CYP2C9 inhib: inactive; PostGolgi ctrl: inactive; PostGolgi yeast: inactive

What do the screens show for `CCCn1c(=O)c2ccccc2n2c(SCCOc3ccc(C)cc3)nnc12`?
CYP2C9 activ: inactive; CYP2C19 act: inactive; CYP2C19 inh: inactive; CYP2C9 inhib: inactive; PostGolgi ctrl: inactive; PostGolgi yeast: inactive

Results for c1ccc(N2CCN(Cc3cn4cccnc4n3)CC2)cc1 ?
CYP2C9 activ: inactive; CYP2C19 act: inactive; CYP2C19 inh: inactive; CYP2C9 inhib: inactive; PostGolgi ctrl: inactive; PostGolgi yeast: inactive

Results for Cc1cc(N)n(-c2ccc3ccccc3c2)n1 ?
CYP2C9 activ: inactive; CYP2C19 act: inactive; CYP2C19 inh: inactive; CYP2C9 inhib: inactive; PostGolgi ctrl: inactive; PostGolgi yeast: inactive

Results for CC(=O)NCCn1c(SCC(=O)NCCC(C)C)nc2ccccc2c1=O ?
CYP2C9 activ: inactive; CYP2C19 act: inactive; CYP2C19 inh: 69; CYP2C9 inhib: inactive; PostGolgi ctrl: inactive; PostGolgi yeast: inactive

How did CCCN(CC1CC1)S(=O)(=O)c1ccc(S(N)(=O)=O)cc1 do in these assays?
CYP2C9 activ: inactive; CYP2C19 act: inactive; CYP2C19 inh: 66; CYP2C9 inhib: inactive; PostGolgi ctrl: inactive; PostGolgi yeast: inactive

How did CCOC(=O)N1CCN(C(=O)c2ccc(Cl)c(S(=O)(=O)Nc3ccccc3)c2)CC1 do in these assays?
CYP2C9 activ: inactive; CYP2C19 act: inactive; CYP2C19 inh: inactive; CYP2C9 inhib: 80; PostGolgi ctrl: inactive; PostGolgi yeast: inactive

Results for Cc1ccc(OCc2nc(-c3ccccn3)no2)c(Br)c1 ?
CYP2C9 activ: inactive; CYP2C19 act: inactive; CYP2C19 inh: 84; CYP2C9 inhib: inactive; PostGolgi ctrl: 34; PostGolgi yeast: inactive

How did COC(=O)C(CCSC)NC(=O)Cn1ncc2c(=O)oc3ccccc3c21 (stereo not given) do in these assays?
CYP2C9 activ: inactive; CYP2C19 act: inactive; CYP2C19 inh: inactive; CYP2C9 inhib: inactive; PostGolgi ctrl: inactive; PostGolgi yeast: inactive

How did CCOc1ccc(Nc2nc(Cc3nnc(SCC(=O)NC4CCCCC4)n3C)cs2)cc1 do in these assays?
CYP2C9 activ: inactive; CYP2C19 act: inactive; CYP2C19 inh: 79; CYP2C9 inhib: 91; PostGolgi ctrl: inactive; PostGolgi yeast: inactive

What do the screens show for `CCOc1ccc(NS(=O)(=O)N(C)C)cc1`?
CYP2C9 activ: inactive; CYP2C19 act: inactive; CYP2C19 inh: inactive; CYP2C9 inhib: inactive; PostGolgi ctrl: inactive; PostGolgi yeast: inactive

Results for O=C1c2ccccc2C(=O)N1CCCc1nc2ccccc2c(=O)n1CCCn1ccnc1 ?
CYP2C9 activ: inactive; CYP2C19 act: inactive; CYP2C19 inh: 86; CYP2C9 inhib: 99; PostGolgi ctrl: inactive; PostGolgi yeast: inactive

What do the screens show for `CC1(C)CC(O)(CCNCc2ccc3c(c2)OCO3)CCO1` (stereo not given)?
CYP2C9 activ: inactive; CYP2C19 act: inactive; CYP2C19 inh: inactive; CYP2C9 inhib: inactive; PostGolgi ctrl: inactive; PostGolgi yeast: inactive

Results for CCC(C)n1c(-c2cccs2)nc2nc3ccccc3nc21 (stereo not given) ?
CYP2C9 activ: inactive; CYP2C19 act: inactive; CYP2C19 inh: inactive; CYP2C9 inhib: 60; PostGolgi ctrl: 35; PostGolgi yeast: inactive

What do the screens show for `COC(=O)CNc1nc(OC)nc(N(C)C)n1`?
CYP2C9 activ: inactive; CYP2C19 act: inactive; CYP2C19 inh: inactive; CYP2C9 inhib: inactive; PostGolgi ctrl: inactive; PostGolgi yeast: inactive

How did Cc1ccc(S(=O)(=O)NCCN=C(CN2CCCC2)NS(=O)(=O)c2ccc(C)cc2)cc1 do in these assays?
CYP2C9 activ: inactive; CYP2C19 act: inactive; CYP2C19 inh: inactive; CYP2C9 inhib: 97; PostGolgi ctrl: 32; PostGolgi yeast: inactive

What do the screens show for `COc1ccc(/C=C(/C#N)C(=O)Nc2cc(C)ccc2C)cc1C(=O)O`?
CYP2C9 activ: inactive; CYP2C19 act: inactive; CYP2C19 inh: inactive; CYP2C9 inhib: inactive; PostGolgi ctrl: inactive; PostGolgi yeast: inactive

What do the screens show for `O=S(=O)(c1cccs1)N1CCN(CC(O)COc2cc(Cl)ccc2Cl)CC1` (stereo not given)?
CYP2C9 activ: inactive; CYP2C19 act: inactive; CYP2C19 inh: inactive; CYP2C9 inhib: inactive; PostGolgi ctrl: 33; PostGolgi yeast: inactive

How did Cc1ccc(CN2CC34C=CC(O3)C(C(=O)NCc3ccc5c(c3)OCO5)C4C2=O)cc1 (stereo not given) do in these assays?
CYP2C9 activ: inactive; CYP2C19 act: inactive; CYP2C19 inh: inactive; CYP2C9 inhib: inactive; PostGolgi ctrl: inactive; PostGolgi yeast: inactive

Results for OC(CNCC1CCCO1)Cn1c2ccc(Cl)cc2c2cc(Cl)ccc21 (stereo not given) ?
CYP2C9 activ: inactive; CYP2C19 act: inactive; CYP2C19 inh: inactive; CYP2C9 inhib: inactive; PostGolgi ctrl: 103.2; PostGolgi yeast: 90.1

How did O=C(Nc1ccc2c(c1)OCCO2)c1ccccc1F do in these assays?
CYP2C9 activ: inactive; CYP2C19 act: inactive; CYP2C19 inh: inactive; CYP2C9 inhib: inactive; PostGolgi ctrl: inactive; PostGolgi yeast: inactive

How did Cc1ccc(OCCCn2c(=O)sc3ccccc32)cc1 do in these assays?
CYP2C9 activ: inactive; CYP2C19 act: inactive; CYP2C19 inh: inactive; CYP2C9 inhib: inactive; PostGolgi ctrl: inactive; PostGolgi yeast: inactive

Results for COc1cc2ncnc(NCc3ccccc3C)c2cc1OC ?
CYP2C9 activ: inactive; CYP2C19 act: inactive; CYP2C19 inh: inactive; CYP2C9 inhib: inactive; PostGolgi ctrl: inactive; PostGolgi yeast: inactive

What do the screens show for `C=CCN(C(=O)Cn1c(C(=O)OC)cc2oc(C)cc21)c1ccccc1`?
CYP2C9 activ: inactive; CYP2C19 act: inactive; CYP2C19 inh: 92; CYP2C9 inhib: inactive; PostGolgi ctrl: inactive; PostGolgi yeast: inactive

How did CCOc1ccc(OCC)c(NS(=O)(=O)c2ccc3c(c2)n(C)c(=O)c(=O)n3C)c1 do in these assays?
CYP2C9 activ: inactive; CYP2C19 act: inactive; CYP2C19 inh: inactive; CYP2C9 inhib: inactive; PostGolgi ctrl: inactive; PostGolgi yeast: inactive

How did O=C(CCc1nc2ccccc2s1)N1CCN(S(=O)(=O)c2cccs2)CC1 do in these assays?
CYP2C9 activ: inactive; CYP2C19 act: inactive; CYP2C19 inh: 70; CYP2C9 inhib: 59; PostGolgi ctrl: inactive; PostGolgi yeast: inactive

How did Cc1c(C(=O)Nc2ccccc2-c2ccccc2)cccc1[N+](=O)[O-] do in these assays?
CYP2C9 activ: inactive; CYP2C19 act: inactive; CYP2C19 inh: 80.3; CYP2C9 inhib: inactive; PostGolgi ctrl: inactive; PostGolgi yeast: inactive

What do the screens show for `COc1ccc(CCNC(=O)CSc2nnc(-c3cccc(C)c3)o2)cc1OC`?
CYP2C9 activ: inactive; CYP2C19 act: inactive; CYP2C19 inh: 56; CYP2C9 inhib: inactive; PostGolgi ctrl: inactive; PostGolgi yeast: inactive

How did C/C(=N\NC(=O)c1ccccc1O)C1C(=O)c2ccccc2C1=O do in these assays?
CYP2C9 activ: inactive; CYP2C19 act: inactive; CYP2C19 inh: inactive; CYP2C9 inhib: 90; PostGolgi ctrl: inactive; PostGolgi yeast: inactive

What do the screens show for `Clc1ccc(SCc2cc(-c3ccc(Cl)cc3)on2)cc1`?
CYP2C9 activ: inactive; CYP2C19 act: inactive; CYP2C19 inh: inactive; CYP2C9 inhib: inactive; PostGolgi ctrl: inactive; PostGolgi yeast: inactive

How did COc1ccc(C2C(C#N)=C(N)OC3=C2C(=O)CC(C)C3)c(OC)c1OC (stereo not given) do in these assays?
CYP2C9 activ: inactive; CYP2C19 act: inactive; CYP2C19 inh: inactive; CYP2C9 inhib: 58; PostGolgi ctrl: inactive; PostGolgi yeast: inactive

Assay outcomes: PubChem, several laboratories
